The list is not random: actives were taken first. Their share in the collection is about 0.33%.
FXIa single inh = human FXIa protease inhibitors, primary screen, biochemical, single compound per well; purified human FXIa, fluorogenic AMC substrate cleavage; AID 687, 2007; Coagulation factor XI (Homo sapiens), P03951; 33,000 compounds, 0.3% hits; inhibition, % at 10 µM;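 active means inhibition above 40% in the primary screen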;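 further: 0% = enzyme without compound and 100% = blank wells lacking enzyme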
FXIIa single = human FXIIa protease inhibitors, primary screen, biochemical, single well; inhibition, % at 10 µM; AID 701, 2007; Coagulation factor XII (Homo sapiens), P00748; 33,000 compounds, 0.2% hits; purified human FXIIa, AMC substrate fluorescence, 2 h; in the data active means inhibition above about 30%;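 further: 0% = enzyme with vehicle only and 100% = no enzyme blank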
Starred values were filed as active, the others as inactive.

SMILES	FXIa single inh	FXIIa single
CCOC(=O)c1c(C)n(Cc2ccccc2)c2ccc(OCC(O)Cn3nc(C)cc3C)cc12 (configuration not stated)	100.7*	-15.0
CN(C)CCc1nc2ccccc2c(=O)n1-c1ccccc1	-1.5	6.0
CCN1CCN(CC(=O)c2c(C)n(Cc3ccccc3)c3ccc(OC)cc23)CC1	-6.2	7.7
CC12CN3CCN(C1)CC(C)(C3)C2=NO	13.1	7.3
COc1cccc(OC)c1C(=O)Nc1nc(N)n(-c2ccccc2)n1	4.8	7.4
CCCc1nc2ccccc2c(=O)n1-c1ccc(OC)cc1	42.4*	1.4

Bioassay records as filed in PubChem BioAssay.
